The record followed here is PubChem BioAssay AID777 (Sanford-Burnham Center for Chemical Genomics, 2007).

In general, inhibition refers to the relative decrease from the control value, in per cent.

Each structure is given as a SMILES string. Among all 96,000 compounds or so, about 19,000 (20%) were called active. A selection follows. A number with no mark means an inactive call.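 Rule for the calls: active = blocking of liver enzyme CYP2C9 beyond about 50% at 5 µM (limit read from the data); inactive = the rest.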

Chain of Cytochrome P450 2C9 (Homo sapiens) (P11712 whole entry, looked up): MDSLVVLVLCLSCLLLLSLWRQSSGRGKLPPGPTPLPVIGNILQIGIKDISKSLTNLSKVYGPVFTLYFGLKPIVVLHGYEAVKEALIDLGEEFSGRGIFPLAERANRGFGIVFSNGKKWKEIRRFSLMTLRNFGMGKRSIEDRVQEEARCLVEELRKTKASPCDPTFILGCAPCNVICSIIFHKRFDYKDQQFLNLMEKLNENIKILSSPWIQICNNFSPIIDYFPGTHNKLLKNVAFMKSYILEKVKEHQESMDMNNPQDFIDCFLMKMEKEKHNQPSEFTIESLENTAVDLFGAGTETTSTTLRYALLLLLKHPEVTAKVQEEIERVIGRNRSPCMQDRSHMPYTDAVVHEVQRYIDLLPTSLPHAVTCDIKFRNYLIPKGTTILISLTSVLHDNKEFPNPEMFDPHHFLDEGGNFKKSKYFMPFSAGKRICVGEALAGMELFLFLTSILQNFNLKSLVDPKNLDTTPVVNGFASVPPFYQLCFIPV

This experiment concerns the target Cytochrome P450 2C9 (Homo sapiens) (UniProt P11712). Nature of the experiment: blockers of cytochrome P450 2C9 activity – biochemical, luminescence, ADME assay, primary screen (AID 777). The note with it: CYP2C9 Supersomes, luciferin-H conversion, at 5 µM, hits give high values.
Turning to `Cc1oc(-c2ccccc2F)nc1CS(=O)(=O)CC(=O)NCCCN(C)C1CCCCC1`, the inhibition is -10.6%. The figure for `O=C(O)c1cccc2c1C(=O)N(C1CCCCC1)C2` is -13.9%; for `CCOC(=O)c1c(C2CC2)csc1NC(=O)CSCc1c(C)noc1C` it is 65% (active); for `O=S(=O)(NCC1CCCO1)c1ccc2ccccc2c1` (stereo unspecified) it is -199%.

On to `CN1CC(c2ccccc2)C2(COc3ccccc3C2=O)C12C(=O)Nc1ccccc12` (stereo unspecified), for which the inhibition is 20.5%. With `CCc1ccccc1NC(=O)CSc1nnc([C@@H](NC(=O)OC(C)(C)C)C(C)C)o1`, the inhibition was 20.3%. The figure for `CC(C)(C)c1cc2cccnc2n1Cc1cccc(F)c1` is 6.5%; for `CCOC(=O)c1[nH]c2ccc(OC)cc2c1NC(=O)CCN1CCN(Cc2ccccc2)CC1` it is 11.4%; for `Cc1ccc2nc(NCCCNC(=O)c3cnccn3)c(C#N)cc2c1` it is 2.7%. For `CCN1C(=O)c2cccc3c(N)ccc1c23` the value was 7.7%; for `COc1cccc(Nc2ncccc2C(=O)O)c1`, -5.5%; for `CCC1CCCCN1C(=O)Nc1cccc(NC(=O)N2CCCCC2CC)c1` (stereo unspecified), -13.6%. The figure for `COc1ccccc1-c1c(C)nn2c(C)c(C(C)=O)cnc12` is 3.7%. On to `CC(C)C(c1nnnn1Cc1ccccc1)N1CCC(C(N)=O)CC1` (stereo unspecified), for which the inhibition is 10.7%.

Regarding `CC(C)(O)C#Cc1ccc(C(=O)N2CCC(C(N)=O)(N3CCCCC3)CC2)cc1`, the inhibition is 27.6%. The figure for `COCCn1c(-c2ccc(OC)c(OC)c2)nc2ccccc21` is -20%; for `CC(C)=C(NC(=O)c1ccco1)C(=O)NCCc1nc2ccccc2[nH]1` it is -29.7%. In the case of `CCc1ccc2oc(=O)cc(CN3CCCCC3C)c2c1` (stereo unspecified), the inhibition is 54.9% (active). The figure for `O=S(N1CCCCCC1)C12CC3CC(CC(C3)C1)C2` (stereo unspecified) is 9.9%; for `CCCc1nnc(NC(=O)c2cc(OC)cc(OC)c2)s1` it is 21.7%. For `Cc1cccc(C)c1-n1c(C)cc(/C=C2\C(=O)NN(c3ccccc3)C2=O)c1C` the value was 41.5%. For `CC(=O)NC1CC2CCCC(C1)N2CC(=O)Nc1ccccc1` (stereo unspecified) the value was 50.7% (active). Turning to `CCOC(=O)c1ccc(COC(=O)c2cc(=O)[nH]c3ccccc23)o1`, the inhibition is -27.9%. In the case of `COc1ccc(-c2cc(C(F)(F)F)nc(NCc3cccnc3)n2)cc1`, the inhibition was 55.3% (active). The figure for `c1ccc(CC2CCN(c3nc4ccccc4n4cnnc34)CC2)cc1` is 20.5%. For `CCCCCCn1c(CN2CCCC(C)C2)nc2c1c(=O)n(C)c(=O)n2C` (stereo unspecified) the value was 9.5%; for `O=C(c1ccc2c(c1)OCO2)N1CCNc2ccccc2C1`, -40.3%. Consider `Cc1ccc(S(=O)(=O)N2CCN(S(=O)(=O)N3CCOCC3)CC2)cc1`, for which the inhibition is -55.7%. `COC(=O)c1ccccc1NC(=O)Cn1nc(C(F)(F)F)c2c1CCC2`: the inhibition was 17.4%. The figure for `Cc1cc(N2CCCC2=O)cc(C)c1S(N)(=O)=O` is -21.5%; for `CCOc1ccc(C(=O)NC2CCN(S(=O)(=O)CC)CC2)cc1` it is 2.4%; for `Nc1nonc1C(=O)NCCc1ccccc1` it is -8.7%. Take `CCn1nnc(NC(=O)c2cc(Cl)c(OC)c(Cl)c2)n1`: the inhibition was -1.7%.

As to `C(=N/N1CCN(c2ccccc2)CC1)/c1cccs1`, the inhibition is 40.3%. Consider `COC(=O)COc1ccc(S(=O)(=O)N2CCOCC2)cc1`, for which the inhibition was -8.2%.

Turning to `CCCCn1ccnc1C(=O)c1cccc(S(=O)(=O)N2c3ccccc3CC2C)c1` (stereo unspecified), the inhibition is 68.5% (active). As to `Cc1occc1C(=O)N1CCCc2ccccc21`, the inhibition is -1.8%.

For the molecule `CCOC(=O)c1nnn(CC(=O)Nc2cccc(F)c2)c1C(=O)OCC`, the inhibition was 60.3% (active).

Turning to `Cc1ccc(C2=CSC3=NS(=O)(=O)CCN23)cc1C`, the inhibition was -9.4%. The figure for `COc1ccc(CCNC(=O)CSc2nnc(-c3cccc(F)c3)o2)cc1OC` is 81.2% (active). The figure for `Cc1ccc(-n2c(Cc3cccs3)nnc2SCC(=O)OC(C)C)cc1` is 67.5% (active); for `O=C(c1ccco1)N1CCN=C1SCc1cccc(Cl)c1` it is 34.4%. The figure for `O=C(CSCc1c(Cl)cccc1Cl)NN1C(=O)c2ccccc2C1=O` is 34.3%; for `CCOC(=O)c1nnn(-c2nonc2-n2cccc2)c1CN1CCOCC1` it is 16.6%; for `O=C(C1=C(O)C(=O)N(c2ncccn2)C1c1cccs1)c1ccco1` (stereo unspecified) it is -13.2%. Regarding `COc1cc(/C=C(\C#N)c2nc3c(s2)CC(C)CC3)ccc1O` (stereo unspecified), the inhibition was -74.5%. For `CCS(=O)(=O)N1CCCC(C(=O)NCc2ccc(C)cc2)C1` (stereo unspecified) the value was 6.9%. The figure for `N#CC1=C(N)Oc2cc(O)ccc2C1C1CCCCC1` (stereo unspecified) is 44.8%; for `CC1(C)NC(=O)N(CCCCSc2ccc(Cl)cc2)C1=O` it is 85.8% (active); for `COC(=O)c1ccc(C(=O)Nc2cc(Cl)ccc2Cl)cc1NC(=O)c1ccccc1C` it is -13.7%. The figure for `CC(=O)N/C(=C/c1ccc(Cl)cc1)C(=O)NCCc1c[nH]c2ccccc12` is -168%; for `COCc1cc(=O)[nH]c2cc(NC(=O)C(F)(F)F)c(C)cc12` it is 13.9%.

As to `Cc1cccc2cc(CN(Cc3cccs3)C(c3nnnn3C3CCCC3)C(C)C)c(=O)[nH]c12` (stereo unspecified), the inhibition is -38.3%.

For the molecule `CC1CCCCC1NC(=O)C1CCCN1S(=O)(=O)c1cccc2nsnc12` (stereo unspecified), the inhibition is 21.2%. As for `Cc1cc2ccccc2n1CCNC(=O)COc1ccc2ccccc2c1`, the inhibition was 33.5%.

For the molecule `O=C1CCCC(O)=C1C=NCCc1ccccc1`, the inhibition was 6.6%.

For `OCCN1CCOCCOCCN(CCO)CCN(CCO)CC1`, the inhibition was 12.8%.

As for `CCn1cc(C(=O)N2CCN(C3CCCCC3)CC2)c2cc(OC)c(OC)cc2c1=O`, the inhibition was 19%. For `Cc1ccc(S(=O)(=O)NCCSC(C)(C)C)cc1` the value was 23.6%. As to `Cc1ccc(S(=O)(=O)/N=C(\CN2CCOCC2)N2CCOCC2)cc1`, the inhibition is 7.1%.

Take `CC(C)Cc1cc(C(=O)Nc2cc(Br)ccc2O)no1`: the inhibition is 18.1%. The figure for `Cc1ccsc1/C=C1\SC(N2CCOCC2)=NC1=O` is -18%; for `CCn1c(SCC(=O)NCC2CCCO2)nc2cc(S(=O)(=O)N3CCCCC3)ccc21` (stereo unspecified) it is 50.2% (active); for `Cc1cc(C)c2nc(NC(=O)C3CCCO3)sc2c1` (stereo unspecified) it is 28.3%. Take `CCN(CC)C(=O)CSc1nc2ccccc2n1CC(=O)N1CCN(c2ccccc2OC)CC1`: the inhibition is 51.4% (active).

On to `CCCCC(=O)Nc1ccc(C(=O)NCCCn2ccnc2)cc1`, for which the inhibition is 33.7%. For `COc1ccccc1OCc1nc2ccccc2s1` the value was 51.7% (active). The figure for `CCCS(=O)(=O)N1CCCC(C(=O)NCc2ccco2)C1` (stereo unspecified) is 0.9%. The figure for `ONC(=Nc1ccccc1)c1ccccc1Cl` is 2.1%; for `CCCCCOC(=O)C1=C(C)Nc2nnnn2C1c1ccc(OC)c(OC)c1OC` (stereo unspecified) it is 56.5% (active); for `Cc1cc(C)nc(NC2=NCC(=O)N2c2ccc(Cl)cc2)n1` it is -8.5%.

Consider `Cc1[nH][nH]c(=O)c1C(c1ccc(-c2ccc(Cl)cc2)o1)c1c(C)[nH][nH]c1=O`, for which the inhibition is 22.5%. The figure for `O=C(Nn1cc(C(=O)N2CCN(c3ccccc3F)CC2)c2ccccc2c1=O)c1cnccn1` is 20.7%; for `CCC(=NC1CC(C)(C)NC(C)(C)C1)C1=C(O)CC(C)(C)CC1=O` it is 13.4%; for `CCOC(=O)Nc1ccc(NC(=O)OCC)cc1` it is -16.2%. For `Cc1ccc2c(c1)N(C(=O)CCC(=O)N1CCc3ccccc3C1)CCO2` the value was 13.6%; for `O=C(Nc1ccc(S(=O)(=O)N2CCCC2)cc1Cl)C1=COCCO1`, 19.8%. For `CCOC(=O)N1CCC(C(N)=O)CC1` the value was -7.1%; for `Cc1cccc(N=C2NC(=O)CS2)c1C`, 21.1%. For `Nc1cc(=O)nc(SCc2ccccc2)n1Cc1ccco1`, the inhibition is 7.5%. For `O=S(=O)(Nc1ccc(Oc2ncccn2)c(Cl)c1)c1ccc(F)cc1` the value was 99.7% (active). For `Cc1cccc(NC(=O)Cn2cc(C(=O)c3ccco3)c3ccccc32)c1` the value was 27.3%; for `CC(=O)N(CN1C(=O)C2CC=CCC2C1=O)c1cccc(Cl)c1` (stereo unspecified), 12.2%. For `C=CCOc1ccc(/C=N/n2cncn2)cc1OC` the value was 57.5% (active); for `CC1CCCCN1S(=O)(=O)c1ccc(C(=O)Nc2nnc(-c3cccs3)o2)cc1` (stereo unspecified), 7.8%.

On to `O=C(O)c1cccnc1NC1CCCC1`, for which the inhibition is 4.1%. The figure for `COc1ccccc1-c1cc(C(=O)N2CCCCC2)no1` is -15.6%; for `CC1(C)CC(=O)C(C=NCCN2CCN(C(=S)Nc3cccc(Cl)c3)CC2)=C(O)C1` it is 51.8% (active). The figure for `Cc1nc(SCC(=O)c2ccccc2)c([N+](=O)[O-])[nH]1` is 39.1%; for `O=S(=O)(c1cccs1)N1CCc2ccccc2C1` it is -206%. On to `CCCn1c(SCC(=O)N2CCc3ccccc32)nnc1-c1ccncc1`, for which the inhibition was 45.9%. For `CC(=O)Nc1ccc(S(=O)(=O)Nc2ccc(N3CCOCC3)c(F)c2)cc1` the value was 50% (active).

`O=C(CCCN1C(=O)CSc2ncccc21)N1CCN(c2cccc(C(F)(F)F)c2)CC1`: the inhibition was 31.1%. As for `Cc1ccccc1OCC(=O)Nc1ccc(N2CCN(C(=O)C(C)C)CC2)c(Cl)c1`, the inhibition was 68.8% (active). Turning to `CCc1ccccc1NC(=O)CSc1nnc([C@@H](NC(=O)OC(C)(C)C)C(C)CC)o1` (stereo partly specified), the inhibition was 66.7% (active). For `CC(C)(C)c1cc(C(=O)NCc2cccnc2)ccn1` the value was 12.2%.
